Source: PubChem BioAssay
VACV Venus inh: inhibitors of vaccinia virus (Venus reporter) | Potency, µM (series often up to 36.5 µM), for the others: top-dose activity change, negative = inhibition, most hits filed as inhibitors | Vaccinia virus Venus reporter expression, fluorescence | 330,000 tested, 0.46% active; calls by dose curve; tested in A549 cells; note: % is set by controls: 0 for no effect and ±100 for the full control effect; nearly all actives have a fitted effect of over 30% in size
VACV mCherry inh: inhibitors of vaccinia virus infection (mCherry reporter signal); Vaccinia virus mCherry reporter infection, fluorescence; Potency, µM (doses to about 36.5 µM), without a hit: at the top dose activity change, negative = inhibition, usual class: inhibitors; 310,000 tested, 0.63% active; AID 720579; calls by dose curve; tested in A549 cells; note: % is set by controls: 0 for no effect and ±100 for the full control effect; nearly all actives have a fitted effect of over 35% in size
NS1 inh: influenza NS1 inhibition | 270,000 tested, 0.4% active | Potency, µM (highest dose often 46.1 µM), for the others: at the top dose activity, positive = more growth; calls by dose curve; note: actives are rising curves; nearly all actives have a fitted effect of over 50% in size
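Read-out: OD600 growth recovery of NS1-expressing budding yeast. Cells grown overnight at 30C in -URA glucose medium, washed, resuspended and diluted 1:100 in 2% galactose assay medium, pH 6.0. Same strain lacking NS1 served as positive control.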
Pf growth 96h: P. falciparum growth inhibition at 96 hour, primary screen for plastid delayed-death inhibitors. 320,000 tested, 6.9% active. P. falciparum luciferase reporter growth, 96 h. Potency, µM (highest dose often 28.7 µM), for the others: at the highest dose activity change, negative = inhibition, usual class: inhibitors; note: % is set by controls: 0 for no effect and ±100 for the full control effect
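Two-generation exposure (96 h) targets delayed-death phenotype. Reporter parasites carrying integrated firefly luciferase, in red cells at 2% hematocrit and 0.05% parasitemia final, kept at 37 C, 5% CO2; luminescence loss indicates inhibition.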
HCV inh: inhibitors of hepatitis C virus infection; AID 651820; Potency, µM (titrated, usually from 41.8 µM), for the others: at the top dose activity change, negative = inhibition, hits mostly inhibitors; 340,000 tested, 3.4% active; Huh7.5.1 HCVcc-Cre infection, luciferase reporter, 44 h; note: % is set by controls: 0 for no effect and ±100 for the full control effect
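Seed cells (1,000/well) for 4 h; treat with compound and infect with HCVcc-Cre, moi about 0.5. Incubate 44 h, then detect luciferase activity.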
Pf growth 48h: inhibits P. falciparum growth in the first generation, 48 h; P. falciparum luciferase growth in erythrocytes, 48 h; Potency, µM (series often up to 28.7 µM), inactives show top-dose activity change, negative = inhibition, actives largely listed as inhibitors; 310,000 tested, 5.9% active; AID 504832; note: % is set by controls: 0 for no effect and ±100 for the full control effect
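In quantitative HTS format, infected erythrocytes bearing luciferase-reporter parasites were treated for a single generation at 37 C. Luminescence after adding detection reagent served as the growth measure.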
Starred values were filed as active, the others as inactive; i = inactive; ? = inconclusive; . = no result shown; [ ] = remark or other dose. An excerpt weighted towards active compounds, which were near 11% of everything screened. Unless noted, calls come from the whole dose curve; as a rule, active = well fitted inhibition curve with a large enough effect; inconclusive = small, poorly fitted or top-dose-only effect, or another doubt; inactive = no such curve, though single readings can be large or run the other way. Potency is the fitted concentration of half-maximal effect.

SMILES | VACV Venus inh | VACV mCherry inh | NS1 inh | Pf growth 96h | HCV inh | Pf growth 48h
Cc1ccc(S(=O)(=O)Nc2ccc3c(c2)C(=O)N([C@H](C)CO)C[C@H](C)[C@@H](CN(C)C(=O)Nc2ccc(C(F)(F)F)cc2)O3)cc1 | -25.3% | -17.7% | . | . | 12.6µM* | .
CCn1c(=O)cc(SCC(=O)Nc2ccc(C)cn2)c2ccccc21 | 10µM* | ? | . | ? | ? | 7.4%
O=C(NCc1ccccc1)c1ccc(N2CCC3(CC2)CC(c2ccc(Cl)cc2)=NO3)c([N+](=O)[O-])c1 | -7.5% | 0.0% | 6.9% | ? | 4.47µM* | ?
COc1cc(OC)c2c(-c3ccccc3)cc(=O)oc2c1C(CC(=O)N1CCOCC1)c1ccc2c(c1)OCO2 (stereo not drawn) | -18.3% | -7.1% | ? | ? | ? | ?
O=C(COc1cccc2ccccc12)NNC(=O)c1cccs1 | 3.5% | -13.4% | -38.4% | 34.3% | -14.6% | 27.9%
Cc1nc(Nc2ccncc2)c2oc3ccccc3c2n1 | . | . | -2.5% | -1.7%[5.75 µM] | 8.91µM* | .
CN(C)CCNC(=O)c1cccc2ccc(-c3ccc(-c4ccccc4)cc3)nc12 | 12.6µM* | ? | . | . | ? | .
O=[N+]([O-])c1cccc2c(N3CCCC3)ccnc12 | 7.08µM* | ? | 2.1% | 86.4% | 3.55µM* | ?
CSc1ccc(CN2C(=O)C(C)Sc3ccc(C(C)=O)cc32)cc1 (stereo not drawn) | -9.0% | i | . | . | . | .
Cn1c(CNc2ccccc2O)nc2ccccc21 | -2.0% | i | -86.2% | 9.28µM* | 1.5% | .
CCCC(C(=O)NC1CCCC1)N(Cc1ccc(F)cc1)C(=O)c1snc(C(N)=O)c1N (stereo not drawn) | 2.8% | i | -0.2% | ? | -6.8% | ?
CC(=O)Nc1ccc(Nc2nc(-c3ccccc3)nc3ccccc23)cc1 | ? | -32.5% | . | -6.6% | 10µM* | -48.0%
Oc1ccc(Br)cc1-c1cc(-c2ccccc2F)[nH]n1 | . | . | 4.9% | 4.7%[5.75 µM] | ? | 9.28µM*
Cc1cc(Nc2cc(F)ccc2C)n2ncnc2n1 | -7.6% | -16.8% | 5.8% | ? | 16.1% | 44.4%
Cc1ccc(S(=O)(=O)N(C)C[C@@H]2Oc3ccc(NS(=O)(=O)c4ccccc4)cc3CC(=O)N([C@@H](C)CO)C[C@H]2C)cc1 | -8.4% | -11.1% | . | . | 0.562µM* | .
CC(=O)Nc1ccc(NC(=O)c2ccc(S(=O)(=O)N(C)c3ccccc3)cc2)cc1 | . | . | . | ? | ? | 13.1µM*
CC1(C(=O)Nc2cnc3ccccc3c2)CCN1CCc1ccccc1 (stereo not drawn) | -5.9% | 0.7% | . | . | . | .
O=C(Nc1ccccc1C(=O)NCc1ccco1)c1ccccc1 | -3.2% | . | -81.8% | 11.8% | -19.7% | -1.0%
Cc1ccc(S(=O)(=O)NC(c2ccccc2)C(C)C(=O)n2nc(C)cc2C)cc1 (stereo not drawn) | -14.5% | . | -49.7% | 12.1% | 7.4% | .
Cc1ccc(C(C)C)c(OCCn2cc(C(=O)c3ccco3)c3ccccc32)c1 | -16.8% | -5.6% | . | . | . | .
CCCn1c2ccccc2c2nnc(SCc3[nH]c(=O)[nH]c3C(=O)CCCCC(=O)OCC)nc21 | -11.2% | i | -0.8% | 10.4µM* | -25.8% | ?
CCOC(=O)C1=C(C)NC2=C(C(=O)C(C(=O)OCC)C(c3cccc(OC)c3)C2)C1c1ccccn1 (stereo not drawn) | -16.1% | -15.1% | -9.8% | 5.86µM* | 21.4% | 8.28µM*
CCOC(=O)c1c(-c2ccc(C)o2)csc1NC(=O)CSc1ncn[nH]1 | . | . | 6.3% | 14.7µM* | ? | .
CC(C)(C)c1ccc(NC(=O)N2CCCN(c3c(Cl)cncc3Cl)CC2)cc1 | -3.8% | -7.4% | -3.0% | ? | -7.6% | 10.4µM*
C/C(=N\NC(=O)c1cc2ccccc2cc1O)c1cc2ccccc2o1 | -14.5% | -23.6% | 9.1% | ? | ? | ?
SMILES | VACV Venus inh | VACV mCherry inh | NS1 inh | Pf growth 96h | HCV inh | Pf growth 48h
N#Cc1cccc2c1-c1ccccc1/C2=N/NC(N)=O | . | . | -8.3% | 16.7% | ? | -2.8%[0.00184 µM]
C[C@H](CO)N1C[C@H](C)[C@@H](CN(C)C(=O)Nc2ccc(C(F)(F)F)cc2)Oc2ccc(NS(=O)(=O)c3ccc(F)cc3)cc2C1=O | -15.9% | -2.2% | . | . | -21.7% | .
NCCCn1c(C(=O)c2cc(Cl)c(N)c(Cl)c2)c2ccc([N+](=O)[O-])cc2[n+]1[O-] | 12.6µM* | ? | . | ? | ? | 11.7µM*
CCc1nc2ccc(C(=O)NCCN3CCNC3=O)cn2c1N(CCC(C)C)CCN(C)C | 0.4% | -5.3% | . | . | . | .
Cc1ccc(/C=C2\SC(N3CCCCC3)=NC2=O)cc1 | -15.2% | -9.0% | 1.5% | 390.1% | -16.9% | -5.2%
COc1c(C)cc(S(=O)(=O)NCCN2CCOCC2)c(C)c1C | -2.2% | 0.0% | 8.5% | ? | 14.7% | -3.7%
Cc1cccc2c(=O)c(C(=O)NCCc3ccccc3)c[nH]c12 | -8.0% | i | 6.2% | 4.65µM* | -26.9% | 20.8%
O=C(COC(=O)c1c(F)cccc1F)NCc1ccc2c(c1)OCO2 | . | . | . | 13.2% | 4.1% | -8.3%
CCOC(=O)c1cc2c(cn1)[C@H](CCO)NC2 | -3.6% | -14.7% | . | . | -2.7% | .
N#Cc1c(Nc2ccccc2)c(/C=N/N=C/c2ccccc2)c[nH]c1=O | -15.6% | -25.1% | 21.9% | ? | ? | -17.4%
O=C(O)c1ccc(CNCc2cccc(Oc3ccccc3)c2)cc1 | . | . | 6.7% | 25.8% | 31.7% | 1.0%
Cc1ccccc1CNc1ncnc2cc(Cl)ccc12 | -9.8% | -10.2% | -1.7% | ? | -60.2% | .
Cc1ccc(OCc2nnc(SCc3nc4ccccc4[nH]3)n2Cc2ccco2)cc1 | ? | . | -94.2% | 6.57µM* | 10µM* | ?
OC1CCCN(C(=S)NCc2ccccc2)C1 (stereo not drawn) | 0.4% | -6.8% | 1.7% | 3.29µM* | 14.9% | 42.3%
CCOc1cc(CNCCSc2nnnn2C)cc(Br)c1OCc1ccccc1F | -28.8% | -21.8% | -1.0% | 8.28µM* | ? | ?
CCOc1ccc(N(CC(=O)NN=C2CCN(C)CC2)S(C)(=O)=O)cc1 | -11.3% | -16.8% | 4.6% | -19.9% | 21.2% | 57.5%
O=C1NC(=O)N(c2ccccc2)C(=O)/C1=C\C=C\c1ccccc1 | -8.3%[7.34 µM] | i[7.34 µM] | 13.2% | 23.5% | ? | 3.2%
CCCn1c(=O)c2ccccc2n2c(SCc3cc(=O)oc4ccc5ccccc5c34)nnc12 | 3.0% | 1.8% | -30.1% | ? | 13.5% | -21.2%
COc1cc(NC(=O)C2CC(c3c(F)cccc3Cl)=NO2)cc(OC)c1OC (stereo not drawn) | -18.5% | -12.4% | -20.2% | 15.5% | 25.1µM* | 9.1%
